The results in this text go back to PubChem BioAssay (NCI).

About 83,000 compounds went through this panel and 20% of them were active in at least one assay; those are over-represented in the sample as a whole.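 Cells were grown in 96-well plates and exposed to the test compound at a single concentration for 48 hours; results are reported as percent growth, with values below 10 considered active.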 A number with no mark means an inactive call. The source made the active and inactive calls.

Experiment in all cases: NCI-60 one-dose screen, 48 h (100 = growth as untreated, 0 = no growth, -100 = all killed)
Common to all, as to settings: 10 µM unless noted

Assay [1] relates to HCT-15 colon.
Assay [2] relates to SNB-75 CNS.
In assay [3] the test system is U251 CNS.
Assay [4] relates to PC-3 prostate.
Assay [5] deals with SK-MEL-5 melanoma.
The subject of assay [6] is UACC-62 melanoma.
The subject of assay [7] is LOX IMVI melanoma.
Assay [8] relates to SK-MEL-28 melanoma.
The subject of assay [9] is SK-MEL-2 melanoma.
Assay [10] relates to EKVX NSCLC.
In assay [11] the test system is UO-31 renal.
The test system of assay [12] is TK-10 renal.
Assay [13] concerns ACHN renal.
The test system of assay [14] is CAKI-1 renal.
Assay [15] concerns A498 renal.
Assay [16] relates to CCRF-CEM leukemia.
The subject of assay [17] is MOLT-4 leukemia.
The subject of assay [18] is SNB-19 CNS.
Assay [19] concerns SN12C renal.

Regarding `Fc1cccc(CNc2c3ccccc3nc3ccccc23)c1`, the growth in assay [1] is 22.9%; in [2], 63%; in assay [3], 35.2%; in [4] it was 49%; in [5], 60.5%; in [6] it was 50.3%. Also, the growth is 12.3% in assay [7]; 78.5% in [8]; 81.4% in [9]; 32% in assay [10]; 24% in assay [11]; 64.1% in assay [12]. The growth in [13] was 17.1%; in assay [14], 27%; in assay [15], -12.6% (active); in [16], 46.3%; in assay [17], 14.9%.
With `CC/C(=C(\c1ccc(Cl)cc1)c1ccc(OCCN2CCCCC2)cc1)c1ccc(O)cc1`, the growth is 2.22% (active) in assay [1]; 40.5% in assay [2]; 61.1% in [18]; 0.575% (active) in assay [3]; 30.4% in assay [4]; 2.53% (active) in [5]. In addition, the growth was 71% in assay [6]; -91.5% (active) in assay [7]; -63.4% (active) in assay [8]; 57.2% in assay [9]; 68% in [10]; 62.5% in [19]. Besides, the growth is 38.4% in [11]; 68.5% in assay [12]; 60.4% in assay [13]; 62.3% in assay [14]; 87.2% in [15]; 23.1% in [16]. The growth in [17] was -5.41% (active).
Regarding `Cc1cccc(NC(=O)N/C(N)=N/c2nc3ccccc3s2)c1`, the growth is 23% in assay [1]; 4.63% (active) in [2]; 42.3% in assay [18]; 28.9% in assay [3]; 34.2% in assay [4]; 23.7% in assay [5]. Besides, the growth in assay [6] was 33.5%; in assay [7], 34.4%; in assay [8] it was 63%; in [9], 33%; in [10], 49.6%; in assay [19], 43.9%. Also, the growth in assay [11] is 38.6%; in assay [12], 59%; in assay [13], 38.7%; in [14], 25%; in [15] it was -3.86% (active); in assay [16], 21.4%. The growth in [17] was 35.7%.
As to `CSc1nc(-c2ccco2)c(C#N)c(=O)n1C`, the growth in assay [1] was 98.1%; in assay [2] it was 89.3%; in assay [18], 93.7%; in [3], 103%; in assay [4], 94.4%; in assay [5], 101%. The growth in assay [6] is 99.5%; in assay [7], 97.2%; in [8] it was 109%; in assay [9] it was 94.3%; in [10], 98.4%; in assay [19] it was 110%. In addition, the growth was 112% in assay [11]; 104% in [12]; 100% in assay [13]; 89.2% in assay [14]; 103% in [15]; 88.7% in assay [16]. Further, the growth in assay [17] was 95.1%.
As for `COc1ccc(/C=C(/C(=O)N2CCNCC2)c2cc(OC)c(OC)c(OC)c2)cc1O`, the growth was 96.6% in [1]; 28.1% in [2]; 38.4% in [18]; 19.6% in assay [3]; 26.8% in assay [4]; 40% in [5]. The growth in [6] was 32.5%; in assay [7], 44%; in assay [8], 55.5%; in assay [9] it was 10.8%; in assay [10] it was 84.1%; in [19], 54.6%. In addition, the growth was 89.7% in assay [11]; 92.4% in assay [12]; 103% in [13]; 93.1% in [14]; 59% in [15]; 15.4% in [16]. In assay [17], the growth was 25.5%.
